The source of these data is PubChem BioAssay.

Active and inactive are the calls of the source.

A short description of test [1]: optical density shifts of acrAB sulA E. coli – strain DRC41, OD650, 48 h, E. coli filamentation inducer project, primary screen (AID 1152).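 Also: E. coli MC1000 strain DRC41 lacking acrAB efflux pump and sulA.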 Particulars: higher = more signal, called active from +8 up or from −8 down.
Test [2] is described as follows: probe aLefty1 binding on compound microarray – biochemical, small-molecule microarray, 635/667 nm fluorescence, primary screen (AID 1153).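 Also: score merges spot fluorescence with signal-to-noise ratio from the scanned slide images.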 The following applies: higher = more signal.
Test [3] is described as follows: plasmodial surface anion channel blockers, osmotic lysis – cell-based, P. falciparum Indochina, OD700, 1 h, primary screen (AID 1154). Particulars: P. falciparum Indochina infected RBC osmotic lysis, higher = more signal, called active from +8 up or from −8 down.
Test [4] can be described thus: plasmodial surface anion channel blockers, osmotic lysis – cell-based, P. falciparum Indochina, OD700, 2 h, primary screen (AID 1155).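 Also: lysis reports solute entry through the parasite surface anion channel PSAC.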 Particulars: P. falciparum Indochina infected erythrocytes, higher = more signal, called active from +8 up or from −8 down.
Test [5] is described as follows: changes in parasitized red cell lysis, either direction – P. falciparum Indochina, OD700, 3 h, PSAC antagonist project, primary screen (AID 1156). The following applies: P. falciparum-infected erythrocytes, osmotic lysis, higher = more signal, called active from +8 up or from −8 down.
Test [6] can be described thus: plasmodial surface anion channel blockers, osmotic lysis – cell-based, P. falciparum Indochina, OD700, 18 h, primary screen (AID 1157). The following applies: P. falciparum Indochina infected erythrocytes, osmotic lysis OD700, 18 h; higher = more signal, called active from +8 up or from −8 down.
Test [7] in a line: S6 kinase pathway phospho-S6 level changes – cell-based, A549, cytoblot, luminescence, serum-stimulated, primary screen (AID 1158).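 Also: serum-stimulated A549 lung adenocarcinoma cells; signal is phosphorylated S6 detected by cytoblot immunostaining with HRP secondary.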 Particulars: 5 h, higher = more signal.
The target of test [8] is NADPH oxidase 2 (Homo sapiens) (UniProt P04839). The test can be described thus: compounds shifting NOX2 Amplex Red fluorescence – cell-based, HEK293-NOX2, PMA-stimulated, NOX inhibitor project, primary screen (AID 1159). Also: test concentration not given here. The following applies: 45 min, higher = more signal, called active from +8 up or from −8 down.
For test [9], the target named is NADPH oxidase 4 (Homo sapiens) (UniProt Q9NPH5). The test can be described thus: compounds shifting NOX4 Amplex Red fluorescence – cell-based, HEK293-NOX4, tetracycline-induced, NOX inhibitor project, primary screen (AID 1160). The following applies: HEK293-NOX4, Amplex Red H2O2 fluorescence, 45 min; higher = more signal, called active from +8 up or from −8 down.
Test [10] has as its target NADPH oxidase 5 (Homo sapiens) (UniProt Q96PH1). The test can be described thus: compounds shifting NOX5 Amplex Red fluorescence – cell-based, HEK293-NOX5, NOX inhibitor project, primary screen (AID 1161). Particulars: HEK293-NOX5, ionomycin, 45 min, higher = more signal.
Test [11] is described as follows: compound effects on lung adenocarcinoma cell viability – A549, calcein-AM fluorescence, 48 h, basal, profiling panel (AID 1162). Also: test concentration not given here. Particulars: higher = more signal.
Test [12] in a line: compound effects on differentiated 3T3-L1 adipocyte viability – cell-based, 3T3-L1 adipocytes, calcein-AM fluorescence, 48 h, basal, profiling panel (AID 1163). Also: test concentration not given here. The following applies: 3T3-L1 adipocytes viability, higher = more signal.
Test [13] can be described thus: compound effects on hepatocellular carcinoma cell viability – HepG2, calcein-AM fluorescence, 48 h, basal, profiling panel (AID 1164). Also: test concentration not given here. Particulars: higher = more signal.
The nature of test [14]: compound effects on multiple myeloma cell viability – MM1S, calcein-AM fluorescence, 48 h, basal, profiling panel (AID 1165).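 Also: viability of MM1S multiple myeloma cells under basal unstimulated conditions; test concentration not given here.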 The following applies: higher = more signal.
Test [15] in a line: calcein-AM signal in unstimulated myeloma cells – cell-based, calcein-AM fluorescence, 48 h, PK04 Diversity Set, profiling panel (AID 1166).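 Also: cells grown under basal conditions without added stimulus; test concentration not given here.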 Particulars: RPMI8226 myeloma viability, higher = more signal.
Test [16] can be described thus: JC-1 mitochondrial signal, unstimulated HepG2 cells – cell-based, JC-1 fluorescence, 24 h, 100 nL compound, profiling panel (AID 1167). Also: test concentration not given here. Particulars: HepG2 mitochondrial potential, higher = more signal.
Test [17] in a line: JC-1 mitochondrial signal, unstimulated adipocytes – cell-based, JC-1 fluorescence, 3T3-L1 adipocytes, 24 h, 100 nL compound, profiling panel (AID 1168). Also: test concentration not given here. The following applies: JC-1 mitochondrial fluorescence, higher = more signal, called active from +8 up or from −8 down.
Test [18] is described as follows: JC-1 mitochondrial signal, unstimulated myeloma cells – cell-based, JC-1 fluorescence, RPMI8226, 24 h, 100 nL compound, profiling panel (AID 1169). Also: test concentration not given here. The following applies: JC-1 mitochondrial potential fluorescence, higher = more signal.
Test [19] is described as follows: JC-1 mitochondrial signal, unstimulated MM1S myeloma – cell-based, JC-1 fluorescence, 24 h, 100 nL compound, profiling panel (AID 1170). Also: test concentration not given here. Particulars: MM1S mitochondrial potential, higher = more signal.
The nature of test [20]: resazurin metabolic signal in A549 cells – cell-based, resazurin fluorescence, 24 h, PK04 Diversity Set, profiling panel (AID 1171). Also: test concentration not given here. The following applies: A549 viability, higher = more signal, called active from +8 up or from −8 down. On the technique in general: Alamar Blue is a resazurin reagent that responds to reducing activity.

NADPH oxidase 5 (Homo sapiens), sequence (Q96PH1 whole entry, looked up): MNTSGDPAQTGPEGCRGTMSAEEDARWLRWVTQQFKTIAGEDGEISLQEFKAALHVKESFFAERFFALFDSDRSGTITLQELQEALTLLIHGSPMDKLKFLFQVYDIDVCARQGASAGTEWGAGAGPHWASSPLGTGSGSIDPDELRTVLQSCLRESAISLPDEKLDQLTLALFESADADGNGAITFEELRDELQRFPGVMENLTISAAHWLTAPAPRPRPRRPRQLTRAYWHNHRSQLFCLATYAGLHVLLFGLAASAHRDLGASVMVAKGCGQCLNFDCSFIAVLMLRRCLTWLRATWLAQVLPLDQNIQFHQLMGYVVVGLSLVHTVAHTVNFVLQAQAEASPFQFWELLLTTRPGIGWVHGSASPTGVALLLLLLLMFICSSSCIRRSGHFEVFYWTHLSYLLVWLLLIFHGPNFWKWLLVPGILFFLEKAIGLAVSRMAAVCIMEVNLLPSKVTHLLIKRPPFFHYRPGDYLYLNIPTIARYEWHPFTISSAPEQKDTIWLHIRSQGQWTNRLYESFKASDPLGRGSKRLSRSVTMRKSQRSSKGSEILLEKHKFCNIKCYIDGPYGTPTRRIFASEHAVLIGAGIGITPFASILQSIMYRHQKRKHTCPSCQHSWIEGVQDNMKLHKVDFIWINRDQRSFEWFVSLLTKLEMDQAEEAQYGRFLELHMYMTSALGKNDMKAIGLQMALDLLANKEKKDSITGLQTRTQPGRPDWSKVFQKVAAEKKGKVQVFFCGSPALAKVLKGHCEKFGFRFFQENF
NADPH oxidase 2 (Homo sapiens), sequence (P04839 whole entry, looked up): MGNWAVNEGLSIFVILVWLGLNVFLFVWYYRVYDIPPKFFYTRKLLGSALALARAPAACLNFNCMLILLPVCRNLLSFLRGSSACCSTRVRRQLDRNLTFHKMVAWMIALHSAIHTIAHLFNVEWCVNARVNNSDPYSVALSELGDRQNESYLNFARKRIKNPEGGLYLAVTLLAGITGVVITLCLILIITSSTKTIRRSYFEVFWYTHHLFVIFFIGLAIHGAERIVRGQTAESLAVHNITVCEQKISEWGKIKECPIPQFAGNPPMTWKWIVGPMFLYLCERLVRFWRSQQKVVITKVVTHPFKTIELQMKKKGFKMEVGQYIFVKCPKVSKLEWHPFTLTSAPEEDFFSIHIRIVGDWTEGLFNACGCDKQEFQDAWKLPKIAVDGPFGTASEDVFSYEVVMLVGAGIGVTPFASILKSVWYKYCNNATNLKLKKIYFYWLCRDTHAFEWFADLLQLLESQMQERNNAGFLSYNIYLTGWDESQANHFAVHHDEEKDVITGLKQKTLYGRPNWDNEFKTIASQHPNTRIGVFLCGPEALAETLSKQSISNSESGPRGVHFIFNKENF
NADPH oxidase 4 (Homo sapiens), sequence (Q9NPH5 whole entry, looked up): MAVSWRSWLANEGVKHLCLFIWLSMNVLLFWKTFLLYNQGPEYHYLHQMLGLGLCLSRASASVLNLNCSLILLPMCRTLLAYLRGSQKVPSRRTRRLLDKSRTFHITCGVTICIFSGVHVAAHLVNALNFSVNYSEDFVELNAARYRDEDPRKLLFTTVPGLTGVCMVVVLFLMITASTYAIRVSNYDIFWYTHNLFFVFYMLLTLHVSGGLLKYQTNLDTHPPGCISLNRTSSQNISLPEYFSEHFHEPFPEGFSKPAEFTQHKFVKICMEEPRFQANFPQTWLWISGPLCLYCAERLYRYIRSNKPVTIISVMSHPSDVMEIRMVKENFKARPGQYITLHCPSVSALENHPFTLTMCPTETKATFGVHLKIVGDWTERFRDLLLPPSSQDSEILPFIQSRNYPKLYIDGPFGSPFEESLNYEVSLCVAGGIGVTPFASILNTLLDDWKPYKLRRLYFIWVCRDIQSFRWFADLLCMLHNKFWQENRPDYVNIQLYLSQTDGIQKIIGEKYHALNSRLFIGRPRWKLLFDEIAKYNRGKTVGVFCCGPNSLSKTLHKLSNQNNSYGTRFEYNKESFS

For the molecule `CCOC(=O)C[C@H]1[C@H](OC(=O)c2ccc(C(=O)c3ccccc3)cc2)[C@@H](NC(=O)c2ccc(-c3ccccc3)cc2)c2cc(OCCCO)ccc2N1C(=O)Cc1ccc(OC)cc1`, the z-score was 0.548 (inactive) in [1]; 11.8 (active) in [3]; 1.62 (inactive) in test [4]; -0.455 (inactive) in test [5]; 0.429 (inactive) in test [6]; 0.53 in [7]. The z-score in test [8] was -0.44 (inactive); in test [9], 0.397 (inactive); in test [10], 0.501; in test [11], -0.61; in test [12], 0.122; in test [13], -0.461. In addition, the z-score in test [14] is 0.727; in test [15], -0.205; in test [16] it was 1.57; in test [17], -0.0721 (inactive); in test [18] it was -0.807; in test [19] it was -0.551. Besides, in test [20], the z-score is -0.131 (inactive). Also, the composite z-score in [2] was determined as 0.344.

In the case of `[N-]=[N+]=Nc1ccccc1C[C@]1(C(=O)NCCN2CCOCC2)COC(c2ccc(OCCCO)cc2)=N1`, the z-score in test [1] is 1.87 (inactive); in test [3], 21.5 (active); in test [4], 4.14 (inactive); in test [5], 2.57 (inactive); in [6], 0.913 (inactive); in test [7] it was 0.148. The z-score in test [8] is 2.89 (inactive); in test [9], 1.12 (inactive); in test [10], -0.481; in test [11], 1.84; in [12], 0.0471; in test [13] it was 1.31. The z-score in test [14] was 0.534; in test [15], 0.586; in test [16] it was 0.157; in test [17], 0.959 (inactive); in test [18], -0.264; in test [19], -0.422. Also, the z-score in [20] was 0.887 (inactive). Besides, the composite z-score in [2] worked out at 0.111.

Regarding `C=CCNC(=O)[C@@H]1[C@H]2C(=O)O[C@H](c3ccccc3)[C@H](c3ccccc3)N2[C@H](c2ccccc2OCCO)[C@@]12C(=O)Nc1ccc(C#CCC(C(=O)OC)C(=O)OC)cc12`, the z-score is -0.79 (inactive) in test [1]; 4.93 (inactive) in [3]; 1.81 (inactive) in [4]; 0.622 (inactive) in test [5]; 1.36 (inactive) in [6]; -0.304 in [7]. For the same molecule, the z-score in test [8] was 0.21 (inactive); in test [9] it was 0.161 (inactive); in test [10] it was 1.98; in test [11], -0.423; in [12] it was -0.695; in [13], -0.852. Further, the z-score in test [14] is -3.28; in [15], -4.17; in [16] it was -1.4; in test [17], 2.37 (inactive); in test [18] it was -0.941; in test [19] it was -1.96. In addition, in test [20], the z-score is -1.3 (inactive). This molecule showed a composite z-score in [2] of 0.666.

For `CCCCCC1=C2CNC(C)(C(=O)OC)C=C2C(C)C1=O` (stereo not given), the z-score in test [1] was -1.81 (inactive); in [3], 0.585 (inactive); in [4], 0.0544 (inactive); in [5] it was 0.777 (inactive); in [6], 0.373 (inactive); in test [7] it was -0.628. Besides, the z-score in test [8] was 0.116 (inactive); in test [9], -2.6 (inactive); in test [10], -3.07; in test [11] it was -1.23; in test [12] it was -0.0708; in [13], -1.29. Also, the z-score in test [14] was -0.865; in test [15], -0.467; in test [16], -1.71; in test [17], -1.22 (inactive); in test [18], 0.782; in test [19] it was -0.362. Besides, the z-score in test [20] is -0.722 (inactive). In test [2], this molecule displayed a composite z-score of -0.0236.
